Source: PubChem BioAssay (National Center for Advancing Translational Sciences (NCATS))
In the library only some 6.5% were active in any assay of this set; here they are far more common.
HCMV antiviral: inhibitors of human cytomegalovirus. activity change, negative = inhibition, % at 57.5 µM. HFF cells, HCMV-luciferase reporter, 72 h; stronger effect = lower value. hit rate 4.5% among 410,000; in the data active = activity change below about -60%; inconclusive = no clear call, values can overlap the other calls; inactive = above about -39%
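HFF cells seeded 16 h at 37C, treated with compounds, infected with luciferase-reporter HCMV at MOI 1 PFU/cell; luciferase read at 72 h post infection, normalized to buffer-only and Salinomycin controls.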
Vaccinia Venus: vaccinia inhibition (Venus reporter) | hit rate 0.46% among 330,000 | Potency, µM (titrated, usually from 36.5 µM), usual class: inhibitors | Vaccinia virus Venus reporter expression, fluorescence; calls by dose curve; tested in A549 cells; also: nearly all actives have a fitted effect of over 30% in size
FMDV inh: antivirals against foot and mouth disease virus. FMDV antiviral cell-based qHTS. Potency, µM (highest dose often 57.9 µM), most hits filed as inhibitors. hit rate 1.2% among 410,000. AID 1159524; calls by dose curve; tested in HEK293T cells; also: read-out not given here; nearly all actives have a fitted effect of over 45% in size
VACV mCherry inh: inhibitors of vaccinia virus infection (mCherry reporter signal); Vaccinia virus mCherry reporter infection, fluorescence; Potency, µM (titrated, usually from 36.5 µM), hits mostly inhibitors; hit rate 0.63% among 310,000; calls by dose curve; tested in A549 cells; also: nearly all actives have a fitted effect of over 35% in size
MARV entry inh: inhibitors of Marburg virus binding or cell entry. Marburg virus pseudotyped entry inhibition, cell reporter. Potency, µM (highest dose often 37.8 µM), hits mostly inhibitors. hit rate 1.8% among 300,000; calls by dose curve; tested in HEK293 cells
LASV entry inh: inhibitors of Lassa virus binding or cell entry; Lassa virus pseudotype entry inhibition, cell reporter; Potency, µM (doses to about 37.9 µM), actives largely listed as inhibitors; hit rate 1.2% among 300,000; AID 540256; calls by dose curve; tested in HEK293 cells; also: nearly all actives have a fitted effect of over 50% in size
Hits are given with their value; [ ] = dose if it differs, or a comment.

What do the screens show for `Cc1cc(C(=O)CN2C(=O)c3ccccc3S2(=O)=O)c(C)n1CC1CCCO1` (configuration not stated)?
HCMV antiviral: -100; Vaccinia Venus: inactive; FMDV inh: 0.28µM; VACV mCherry inh: inactive; MARV entry inh: 0.58µM; LASV entry inh: 0.46µM

Results for CC1(C)C(=O)C=C[C@]2(C)C1CC(=O)[C@]1(C)C2CC[C@@]2(C)C(c3ccoc3)OC(=O)C3O[C@@]321 (some centres not stated) ?
Vaccinia Venus: inactive; FMDV inh: 18µM; VACV mCherry inh: inactive

How did COCc1c(C(=O)N2CCN(C3CCCC3)CC2)cnn1-c1nccc(-c2cccs2)n1 do in these assays?
Vaccinia Venus: inactive; FMDV inh: inactive; VACV mCherry inh: inactive

Results for CC(=O)NC(c1ccc(C(C)C)cc1)c1ccc2cccnc2c1O (configuration not stated) ?
HCMV antiviral: -99; Vaccinia Venus: inconclusive; FMDV inh: inactive; VACV mCherry inh: inconclusive; MARV entry inh: inconclusive; LASV entry inh: inconclusive

How did Cn1c(SCC2CCCO2)nnc1C1CCN(Cc2ccccc2O)CC1 (configuration not stated) do in these assays?
Vaccinia Venus: inactive; FMDV inh: inactive; VACV mCherry inh: inactive

Results for O=C(Cc1ccccc1)N/N=C/c1ccc2c(c1)OCO2 ?
HCMV antiviral: inactive; Vaccinia Venus: inactive; FMDV inh: inactive; VACV mCherry inh: inactive; MARV entry inh: inactive; LASV entry inh: inconclusive

How did CN(Cc1ccc2c(c1)CN(C(=O)c1cccc(N(C)C)c1)CCO2)Cc1cc(C2CC2)n[nH]1 do in these assays?
Vaccinia Venus: inactive; FMDV inh: inactive; VACV mCherry inh: inactive

How did S=C(NCc1ccccc1)Nc1cccc2cnccc12 do in these assays?
HCMV antiviral: -86.7; Vaccinia Venus: inactive; FMDV inh: inconclusive; VACV mCherry inh: inactive; MARV entry inh: inconclusive

Results for COc1ccc(-c2nc3ccccc3n3c(-c4cccc(C)c4)c4c(=O)n(C)c(=O)n(C)c4c23)cc1 ?
HCMV antiviral: inactive; Vaccinia Venus: inactive; FMDV inh: inconclusive; VACV mCherry inh: inactive; MARV entry inh: inconclusive; LASV entry inh: inactive

How did COc1ccc(CCNc2cc(C)nc3c(-c4ccccc4)cnn23)cc1OC do in these assays?
HCMV antiviral: -68.2; Vaccinia Venus: inactive; FMDV inh: inactive; VACV mCherry inh: inactive; MARV entry inh: 9.2µM; LASV entry inh: 8.91µM

Results for COc1ccc(OC)c(/C=C/c2ccc3ccccc3[n+]2C)c1 ?
Vaccinia Venus: inactive; VACV mCherry inh: inactive

How did CC(=O)c1ccc(NC(=O)Nc2ccc([N+](=O)[O-])cc2)cc1 do in these assays?
HCMV antiviral: inactive; Vaccinia Venus: inactive; FMDV inh: inactive; VACV mCherry inh: inactive; MARV entry inh: inconclusive; LASV entry inh: inactive

How did Cc1cc(C(=O)Nc2nc(C)c(C(=O)N(C)C)s2)ccc1[N+](=O)[O-] do in these assays?
HCMV antiviral: inactive; Vaccinia Venus: inactive; FMDV inh: inactive; VACV mCherry inh: inactive; MARV entry inh: inconclusive; LASV entry inh: 10µM

How did Cc1noc(C)c1S(=O)(=O)N(CC(=O)NCc1ccccc1Cl)c1ccc(C(C)C)cc1 do in these assays?
HCMV antiviral: -62.0; Vaccinia Venus: inconclusive; FMDV inh: inactive; VACV mCherry inh: inactive; MARV entry inh: inactive; LASV entry inh: inactive

Results for COc1ccc(CNCCCSc2ncccn2)cc1OC ?
HCMV antiviral: inactive; FMDV inh: inactive

What do the screens show for `COc1ccc2c(c1)CCc1c(C(=O)Nc3c(C)nn(Cc4ccc(Cl)c(Cl)c4)c3C)noc1-2`?
HCMV antiviral: -88; Vaccinia Venus: inactive[7.34 µM]; FMDV inh: inconclusive; VACV mCherry inh: inactive[7.34 µM]; MARV entry inh: inactive; LASV entry inh: inactive

What do the screens show for `CN(C)c1ccc(NC(=O)CCSc2nc(-c3ccco3)cc(C(F)(F)F)n2)cc1`?
HCMV antiviral: inactive; Vaccinia Venus: inactive[7.34 µM]; FMDV inh: inactive; VACV mCherry inh: inactive[7.34 µM]; MARV entry inh: inactive; LASV entry inh: inactive

What do the screens show for `CN(c1cccc(Cl)c1)S(=O)(=O)c1cccc(C(=O)Nc2nc3ccccc3[nH]2)c1`?
HCMV antiviral: -99; Vaccinia Venus: 11µM; FMDV inh: 13µM; VACV mCherry inh: inconclusive; MARV entry inh: 22µM; LASV entry inh: inconclusive

How did CCCCC(=O)NC(c1ccccc1)c1ccc2cccnc2c1O (configuration not stated) do in these assays?
HCMV antiviral: -100; Vaccinia Venus: inconclusive; FMDV inh: inactive; VACV mCherry inh: 1.6µM; MARV entry inh: inconclusive; LASV entry inh: inconclusive

Results for O=C(N/N=C/c1cc(Br)cc(Br)c1O)c1cccc(N2CCCC2=O)c1 ?
HCMV antiviral: -99; Vaccinia Venus: inactive; FMDV inh: inactive; VACV mCherry inh: inactive; MARV entry inh: inconclusive; LASV entry inh: inconclusive

What do the screens show for `COc1cccc(NC(=O)CN(C)C(=O)CNC(=O)c2ccc(Oc3ccccc3)cc2)c1`?
HCMV antiviral: inactive; Vaccinia Venus: inactive; FMDV inh: inactive; VACV mCherry inh: inactive; MARV entry inh: inactive; LASV entry inh: inactive

Results for CCn1c(SCC(=O)Nc2nccs2)nnc1-c1ccccc1 ?
HCMV antiviral: inactive; Vaccinia Venus: inactive; FMDV inh: inactive; VACV mCherry inh: inactive; MARV entry inh: inactive; LASV entry inh: inactive

What do the screens show for `CCN1C(=O)C(C(=O)Nc2ccc(OC)cc2)C2CC1(C)Oc1ccccc12` (configuration not stated)?
HCMV antiviral: inactive; Vaccinia Venus: inactive; FMDV inh: inactive; VACV mCherry inh: inactive; MARV entry inh: inactive; LASV entry inh: inactive

How did OC(CNCCC1C=Nc2ccccc21)Cn1c2ccc(Cl)cc2c2cc(Cl)ccc21 (configuration not stated) do in these assays?
HCMV antiviral: inactive; Vaccinia Venus: inconclusive; FMDV inh: inactive; VACV mCherry inh: 20µM; MARV entry inh: inconclusive; LASV entry inh: inconclusive

How did C=CCOC(=O)NC(c1ccc(F)c(F)c1)C(C(=O)CCl)C(=O)OC (configuration not stated) do in these assays?
MARV entry inh: inactive; LASV entry inh: inconclusive

What do the screens show for `Cc1csc2c(N3CCN(S(=O)(=O)c4ccc(Cl)cc4)CC3)ncnc12`?
HCMV antiviral: inactive; Vaccinia Venus: inactive; FMDV inh: inactive; VACV mCherry inh: inactive; MARV entry inh: inconclusive; LASV entry inh: inactive

Results for O=C(NCc1ccco1)c1cc(S(=O)(=O)N2CCCc3ccccc32)ccc1Cl ?
HCMV antiviral: -67; Vaccinia Venus: inactive; FMDV inh: inactive; VACV mCherry inh: inactive; MARV entry inh: inconclusive; LASV entry inh: inconclusive

What do the screens show for `O=C(Nc1ccc(CN2CCS(=O)(=O)CC2)cc1)c1ccc(F)cc1`?
HCMV antiviral: inactive; FMDV inh: inactive

What do the screens show for `N#Cc1cccc(C(Br)S(=O)(=O)c2ccccc2)c1` (configuration not stated)?
HCMV antiviral: -91; Vaccinia Venus: inconclusive; FMDV inh: inactive; VACV mCherry inh: inconclusive

Results for COC(=O)[C@@]1(C=C2c3ccc(OC)cc3[C@@H](OC)[C@@H]2C)[C@@H]2C=CC[C@@H]21 ?
MARV entry inh: inactive

What do the screens show for `Cc1cccc(C#CC2=CC(=O)CC(C)(C)C2)c1`?
HCMV antiviral: -99.5; Vaccinia Venus: inactive; FMDV inh: inactive; VACV mCherry inh: inactive

Results for CCOc1ccc(Nc2sc(C(=O)c3ccc4c(c3)OCO4)c(N)c2S(=O)(=O)c2ccc(C)cc2)cc1 ?
HCMV antiviral: inactive; Vaccinia Venus: inactive; FMDV inh: inactive; VACV mCherry inh: inactive; LASV entry inh: inactive
